CRFR2-BP ag: CRF-BP/CRF-R2 complex agonism. HEK293 CRF-R2/CRF-BP, calcium dye fluorescence (FLIPR); percent of saturating CRF peptide response. AID 588473. 350,000 tested, 0.46% active. activation, % at 13.2 µM;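 active = activation of at least 50%, plus an integration ratio under a set limit after plate pattern correction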;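 note: plate controls were neutral control wells without compound for no effect and CRF at EC100 for full effect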
IDE inh: cellular human IDE inhibition. P14735. HEK cells, FAbetaB cleavage, fluorescence polarization. inhibition, % at 5.59 µM. 320,000 tested, 0.41% active. AID 434962;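 active = percent inhibition above the average of all tested compounds plus 3 SD, set per screening campaign, cut at about 16% in these data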;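 note: IDE supplied by intact live HEK cells; FP after avidin binding of uncleaved biotin substrate so inhibition keeps polarization high; 0% = DMSO wells and 100% = 60 µM reference IDE inhibitor Ii1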
Target sequence (P14735 whole entry, looked up): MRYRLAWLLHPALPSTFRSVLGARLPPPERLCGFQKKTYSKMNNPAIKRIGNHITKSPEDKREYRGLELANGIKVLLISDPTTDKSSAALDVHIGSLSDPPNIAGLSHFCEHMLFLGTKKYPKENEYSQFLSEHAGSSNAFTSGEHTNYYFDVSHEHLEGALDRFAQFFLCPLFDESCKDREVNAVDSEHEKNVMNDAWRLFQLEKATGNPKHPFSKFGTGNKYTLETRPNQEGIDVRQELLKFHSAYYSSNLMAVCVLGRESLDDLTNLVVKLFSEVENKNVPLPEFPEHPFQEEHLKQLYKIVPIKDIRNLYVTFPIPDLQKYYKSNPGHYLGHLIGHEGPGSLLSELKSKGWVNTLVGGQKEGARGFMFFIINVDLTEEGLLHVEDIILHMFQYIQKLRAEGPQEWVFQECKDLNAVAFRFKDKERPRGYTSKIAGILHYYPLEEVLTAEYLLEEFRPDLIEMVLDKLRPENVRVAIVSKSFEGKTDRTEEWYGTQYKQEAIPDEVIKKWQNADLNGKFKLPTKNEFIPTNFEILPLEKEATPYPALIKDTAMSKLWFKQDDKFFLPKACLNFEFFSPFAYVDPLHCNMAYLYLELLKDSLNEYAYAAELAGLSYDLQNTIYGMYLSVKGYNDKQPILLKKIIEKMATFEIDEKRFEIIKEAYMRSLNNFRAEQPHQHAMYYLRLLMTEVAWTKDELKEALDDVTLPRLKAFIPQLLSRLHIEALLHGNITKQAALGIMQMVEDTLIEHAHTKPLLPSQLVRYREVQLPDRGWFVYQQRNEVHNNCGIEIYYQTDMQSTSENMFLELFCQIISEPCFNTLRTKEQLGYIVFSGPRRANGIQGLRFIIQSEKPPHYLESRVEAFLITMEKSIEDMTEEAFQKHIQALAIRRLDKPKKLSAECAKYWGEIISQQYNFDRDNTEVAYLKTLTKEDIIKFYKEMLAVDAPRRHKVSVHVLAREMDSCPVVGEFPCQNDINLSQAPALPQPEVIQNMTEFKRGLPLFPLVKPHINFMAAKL
IDE cell activ: IDE (human) activation, cell-based. P14735. HEK cells, FAbeta-B cleavage, fluorescence polarization; 0% vehicle, 100% cell-free pure enzyme wells. activation, % at 5.96 µM. 340,000 tested, 0.073% active;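 active = activation above the mean of all tested compounds plus 3 SD, set per screening campaign, cut at about 17% in these data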
Myeloid diff 2: myeloid differentiation induction. ER-HoxA9 myeloid progenitors, lysozyme-GFP differentiation, flow cytometry. calls only at 10 µM. 360,000 tested, 1% active;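 active = normalized GFP-positive differentiation at or above the plate's own cutoff, the solvent-only control mean plus 3 SD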;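 note: cells exposed to compound for four days before flow analysis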
TPT1 inh: inhibitors of Candida albicans tRNA 2'-phosphotransferase TPT1; 300,000 tested, 0.81% active; inhibition, % at 5 µM; recombinant caTPT1, FP RNA substrate dephosphorylation;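 active = inhibition above the mean of all tested compounds plus 3 SD, set per screening campaign, cut at about 24% in these data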;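 note: plate controls were DMSO alone for no effect and ferristatin control at 100 nM for full effect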
CRFBP-R2 block: CRF-BP/CRF-R2 complex antagonism; HEK293 CRF-R2/CRF-BP, CRF-induced calcium fluorescence; inhibition, % at 11.8 µM; 350,000 tested, 0.59% active;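 active = inhibition of the ligand-induced calcium signal above about 50% at the single tested concentration, limit read from the data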
* hit, by the source's call; i = inactive; ? = inconclusive; . = no result shown; + = active, no number. Hits are enriched below; roughly 2.6% of the tested compounds scored in any of these assays.

SMILES | CRFR2-BP ag | IDE inh | IDE cell activ | Myeloid diff 2 | TPT1 inh | CRFBP-R2 block
NS(=O)(=O)c1ccc(NC(=O)CSc2nnc(COc3ccccc3Cl)n2C2CC2)cc1 | -2 | 5 | 2 | . | -5 | 63*
NNc1ncnc2scc(-c3ccc(Cl)cc3)c12 | -5 | 2 | 1 | + | -3 | 28
CCN(CC)C(=S)Sc1c(-c2ccccc2)c2cc(Cl)ccc2[nH]c1=O | 71* | 3 | -3 | i | 0 | -12
Cc1ccc(S(=O)(=O)N2CCC(C(=O)OCC(=O)NCc3cccc(Cl)c3)CC2)cc1C | 1 | -2 | 4 | i | . | 15
O=C(Nc1nnc(-c2ccccc2)o1)Nc1ccc(F)cc1F | 1 | 0 | 2 | i | -1 | 1
C[C@@H]1CN([C@H](C)CO)C(=O)CCCn2nncc2CO[C@H]1CN(C)Cc1cccc2c1OCCCO2 | 4 | . | . | i | . | 11
CCCCC1CCC(C(=O)Nc2ccccc2N2CCOCC2)CC1 (centres undefined) | 0 | -5 | 6 | i | . | -15
COc1ccc(C2C=C(c3ccc(Br)cc3)Nc3nc(N4C(=O)CCC4=O)nn32)cc1 (centres undefined) | 34 | 29* | -19 | i | -37 | -12
N#C/C(=C\C=C\c1ccccc1[N+](=O)[O-])C(=O)NC1CCCCC1 | -1 | 3 | 1 | . | 7 | -20
CCOc1ccc(S(=O)(=O)N(CC)CC(=O)NCc2ccccn2)cc1C | -1 | 8 | 0 | i | -3 | -6
COc1ccccc1NC(=S)NC(=O)Cc1ccc(Cl)cc1 | 63* | -2 | 5 | i | -4 | -19
CC(=O)c1cccc(NC(=O)NNC(=O)c2ccc(-c3ccccc3)cc2)c1 | -1 | -4 | 1 | i | -4 | 14
Cc1ccccc1S(=O)(=O)N(C)C[C@H]1OCc2cnnn2CCCC(=O)N([C@@H](C)CO)C[C@H]1C | 0 | . | . | i | . | 12
COc1cc(/C=C2\SC(=S)N(NC(=O)c3cccc(O)c3)C2=O)ccc1O | 64* | . | -91 | i | . | -62
O=C(NCCOC(=O)C1COc2ccccc2O1)C1COc2ccccc2O1 (centres undefined) | -1 | -3 | -1 | i | -2 | 1
O=C(c1ccccc1F)N1CCCc2ccccc21 | 2 | -1 | 4 | + | 0 | -14
C[C@@H](CSc1ccccc1)CN1CC[C@H](NC(=O)OCc2ccccc2)CCC1=O | 0 | -1 | 4 | i | 4 | 3
CCCOc1ncnc2c1[nH]c1ccc(OC)cc12 | -5 | 15 | -20 | i | -5 | -18
CC1CC1c1ccc(/C=C(\C#N)C(=O)Nc2cccc(Cl)c2Cl)o1 (centres undefined) | 59* | 6 | -3 | i | 2 | -75
CCOc1ccc(NC(=O)CN(C)S(=O)(=O)c2cccc3cccnc23)cc1 | -2 | 10 | -3 | ? | -1 | 8
Oc1ccc(Oc2ccc(Oc3ccc(O)cc3)cc2)cc1 | -3 | 3 | -1 | + | -3 | 13
CCc1ccc(CNC(=O)C2CCCN(S(=O)(=O)N3CC(C)CC(C)C3)C2)cc1 (centres undefined) | 3 | 9 | 4 | + | -3 | -14
COc1cccc(CNc2ccc([N+](=O)[O-])cc2C)c1 | -3 | 2 | 1 | i | -2 | 58*
Cc1cc(OC(F)F)ccc1NC(=O)Nc1ccc2c(c1)OCO2 | 2 | 2 | -1 | i | -3 | -2
COc1ccc(CC(=O)O/N=C(\N)c2ccc(OC)cc2)cc1 | 0 | 1 | 10 | i | 0 | 14
SMILES | CRFR2-BP ag | IDE inh | IDE cell activ | Myeloid diff 2 | TPT1 inh | CRFBP-R2 block
O=C1OC(C(=O)O)Cc2ccccc21 (centres undefined) | 1 | 1 | -4 | i | 0 | 36
COc1cc(C(=O)Nc2cc(-c3ccccc3)[nH]n2)cc(OC)c1OC | -1 | -4 | -6 | i | -1 | -17
c1ccc(-c2cn(-c3ccccc3)c3[n+]2CCS3)cc1 | -2 | -8 | 5 | + | 1 | 18
COc1ccc(S(=O)(=O)N[C@H](C(=O)N2CC[C@@]3(O)CCCC[C@H]3C2)c2ccccc2)cc1 | 0 | -6 | 3 | i | 0 | -5
CCCCNC(=O)C1(C)CCCCN1C(=O)c1ccc(C)c(F)c1 (centres undefined) | . | . | . | i | . | .
CCN(CC(=O)NCc1cccs1)C(=O)CCC(=O)c1ccc(F)cc1 | -1 | -3 | 6 | i | 4 | 9
Cc1cc(C)nc(SCc2cc(=O)c(OC(=O)c3cc([N+](=O)[O-])ccc3Cl)co2)n1 | 1 | 5 | 3 | i | 1 | 9
O=C(Nc1ccccc1C(=O)O)c1cc(S(=O)(=O)N2CCCCC2)c(Cl)cc1Cl | 0 | -2 | -4 | i | -4 | 4
O=C(NCc1ccc(F)cc1)c1cccc2c1C(=O)c1ccc(N3CCC(N4CCCCC4)CC3)cc1S2(=O)=O | 17 | . | . | + | . | -36
Cc1cc(/C=N/n2cnnc2)c(C)n1-c1ccc(OCc2ccc(F)cc2)cc1 | 0 | -5 | -2 | + | -2 | -10
Cc1ccc(C(C)(C)C)cc1S(=O)(=O)Nc1nc2ccccc2nc1Cl | 12 | 0 | 1 | i | 4 | 64*
O=C(Nc1ccc2ccccc2n1)Nc1cccs1 | -1 | 3 | 6 | i | 3 | 4
C/C(=N\OC(=O)c1ccc(OC(C)C)cc1)c1ccc(C)c(C)c1 | -2 | -3 | 4 | i | -1 | 73*
COc1ccc(NS(=O)(=O)c2ccc(NC(=S)NC(=O)/C=C/c3ccccc3)cc2)nn1 | 1 | 3 | -4 | i | 1 | 13
CC(=O)NS(=O)(=O)c1ccc(NS(=O)(=O)c2ccc3ccccc3c2)cc1 | -2 | 1 | 0 | i | 1 | 6
Cc1cccc(NC(=S)N(CCN(C)C)C(C)c2ccccn2)c1 (centres undefined) | 1 | -2 | -1 | + | 1 | 10
Cc1cccc(C(=O)NC(=S)N2CCN(C(=S)NC(=O)c3cccc(C)c3)CC2)c1 | -1 | 2 | 3 | i | 0 | 50*
O=C1C=C(c2cccc3c2sc2ccccc23)C[C@@H](c2ccc(Cl)cc2)C1 | 6 | 6 | 23* | i | . | -9
CCCCn1c(N)c(N(C(=O)CSc2nnnn2-c2ccccc2C)C2CCCC2)c(=O)[nH]c1=O | -2 | . | 2 | i | . | -10
Clc1ccc(C2[C@H]3CN(Cc4cccnc4)[C@H](c4ccccc4)C34CC2(c2cccnc2)C4)cn1 (some centres undefined) | 0 | -1 | 1 | + | 5 | -2

Assay outcomes (PubChem)
